# hgDAF-12 ag: hgDAF-12 agonism, primary luciferase screen | HEK293 GAL4-hgDAF12 UAS-luciferase reporter, agonist luminescence; normalized to butyrate control | activation, % at 6.8 µM | 370,000 compounds, 1.8% hits | AID 687014;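 active means activation above a cutoff set at the mean of all screened compounds plus 3 SD, cut at about 10% in these data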;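 further: 0% = DMSO wells and 100% = sodium butyrate wells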
# esBAF inh: inhibitors of esBAF chromatin remodeling in mouse ES cells; reporter increase, % at 12.5 µM; 350,000 compounds, 2% hits; Bmi1-luciferase knock-in reporter, 24 h; 100% = twice the neutral-well signal; AID 602393; in the data active means activation above about 40%; inconclusive means no clear call, values can overlap the other calls;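 further: 0% = median of the plate's neutral control wells and 100% = double that signal; a rise in the Bmi1 reporter signal indicates esBAF inhibition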
# Wnt bcat act: activates Wnt/beta-catenin signaling in a reporter cell assay; activator, plate reader; activation, % at 9.35 µM; 300,000 compounds, 1.2% hits; AID 743398; in the data active means activation above about 30%, passing the limit was not always enough; inconclusive means no clear call, values can overlap the other calls;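 further: 0% = neutral control wells and 100% = positive control wells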
# ssDAF12 agonist: activators of S. stercoralis DAF-12 nuclear receptor; HEK293 ssDAF-12/GRIP1 lit1-tk-luc reporter, luminescence; % of 3 µM dafachronic acid response; activation, % at 6.8 µM; 370,000 compounds, 1% hits;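 active means activation above the mean over all tested compounds plus 3 SD, cut at about 0.9% in these data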;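 further: 0% = DMSO-only wells and 100% = 3 µM delta7-dafachronic acid wells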
# hcDAF-12 act: activates DAF-12 receptor from parasite H. contortus | 370,000 compounds, 1.4% hits | activation, % at 6.8 µM | HEK293 hcDAF-12 lit1-tk-luc reporter, luminescence; 0% DMSO, 100% Δ7-dafachronic acid;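 active means activation above the mean of all tested compounds plus 3 SD, cut at about 5.5% in these data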;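 further: 100% = response to 3 µM Δ7-dafachronic acid high control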
# DAX1 inh: DAX1 (NR0B1) inhibition, primary screen. HEK293T StAR-luciferase reporter, SF-1/DAX-1 repression relief. inhibition, % at 6.8 µM. 370,000 compounds, 1.1% hits. AID 652010;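 active means inhibition above the mean over all tested compounds plus 3 SD, cut at about 3.6% in these data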;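 further: 0% = DAX-1 cells with DMSO and 100% = cells lacking DAX-1 with DMSO; higher inhibition means more luminescence from relief of DAX-1 repression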
# Ring1 derepress: esBAF inhibition confirmed by Ring1 de-repression; shares compounds with esBAF inh; mouse ESC E14, Ring1 mRNA RT-qPCR fold change; 550 tested, under 10 active; fold change at 33 µM;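 active means Ring1 gene expression raised more than 2-fold over untreated cells in both replicates at either tested dose; inconclusive means only one replicate above 2-fold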;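 further: Ring1 transcript normalised to actin housekeeping signal by TaqMan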
# esBAF Fgf4 qPCR: represses Fgf4 in mouse ESCs, confirming esBAF inhibition; shares compounds with esBAF inh; mouse ESC E14, Fgf4 mRNA qPCR fold change; active compounds read low; Fgf4 expression fold change at 33 µM; 550 compounds, 4% hits; AID 743177;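 active means Fgf4 expression under 0.8 fold of control in both repeat measurements at one or both tested doses; inconclusive means under 0.8 fold in just a single repeat measurement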;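 further: Fgf4 transcript normalised to actin in duplex TaqMan qPCR; cells exposed to compound for 24 h before lysis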
# esBAF Bmi1 qPCR: esBAF inhibition confirmed by Bmi1 de-repression; mouse ESE14 ES cells, Bmi1 mRNA qPCR fold; active compounds read high; shares compounds with esBAF inh; 550 tested, under 10 active; fold change at 33 µM;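 active means Bmi1 expression fold change above 6 at either tested concentration, seen in replicate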;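 further: higher fold means more Bmi1 de-repression and stronger esBAF inhibition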
# A549 tox SP: cytotoxicity in A549 cells. shares compounds with esBAF inh. cell viability change % (negative = cytotoxic), % at 25 µM, hits read low. plate reader. 550 tested, under 10 active; call rule not given here
# HepG2 tox SP: cytotoxicity in HepG2 cells; shares compounds with esBAF inh; plate reader; active compounds read low; activity change, negative = inhibition, % at 25 µM; 550 compounds, 4% hits; AID 743189; in the data active means activity change below about -50%
# HEK293 cytotox SP: HEK293 cell cytotoxicity at single point. 550 compounds, 3% hits. plate reader. activity change, negative = inhibition, % at 25 µM, hits read low. AID 743190. shares compounds with esBAF inh; in the data active means activity change below about -38%, passing the limit was not always enough
# DAX1 conf: NR0B1 (human) inhibition, confirmation. 2,400 compounds, 87% hits. HEK293T StAR-promoter luciferase reporter, SF-1/DAX-1 repression. shares compounds with DAX1 inh. AID 652134. inhibition, % at 6.8 µM;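 active means inhibition above the average of every tested compound plus 3 SD, cut at about 3.8% in these data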;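 further: 0% = DAX-1 cells with DMSO and 100% = no DAX-1 control cells with DMSO; active compounds raise luminescence by relieving repression of the StAR reporter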
# Target sequence (P51843 whole entry, looked up): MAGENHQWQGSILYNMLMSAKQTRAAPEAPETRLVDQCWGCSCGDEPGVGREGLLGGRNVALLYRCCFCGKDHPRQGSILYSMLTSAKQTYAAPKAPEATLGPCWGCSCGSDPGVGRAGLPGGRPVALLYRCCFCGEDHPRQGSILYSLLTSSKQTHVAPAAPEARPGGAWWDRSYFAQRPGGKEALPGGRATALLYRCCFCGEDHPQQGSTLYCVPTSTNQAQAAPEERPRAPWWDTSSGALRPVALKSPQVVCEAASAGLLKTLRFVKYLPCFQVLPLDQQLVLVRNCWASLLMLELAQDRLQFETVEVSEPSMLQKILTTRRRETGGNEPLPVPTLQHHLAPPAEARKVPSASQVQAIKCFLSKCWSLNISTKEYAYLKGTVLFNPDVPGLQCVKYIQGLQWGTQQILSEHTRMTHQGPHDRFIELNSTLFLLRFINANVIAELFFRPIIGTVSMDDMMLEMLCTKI
# SF1 mutant ctr: counter-screen for DAX1 inhibitors: nonselective inhibitors with SF-1 AF2 mutant; inhibition, % at 6.8 µM; HEK293 StAR-luciferase, luminescence; shares compounds with DAX1 inh; AID 652136; 2,400 compounds, 78% hits;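 active means inhibition above the mean of all tested compounds plus 3 SD, cut at about 3% in these data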;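 further: 0% = DAX-1 transfected cells with DMSO and 100% = cells without DAX-1 with DMSO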
# * = called active by the depositor; ? = inconclusive; nt = not tested or not shown. Sampled rows, rich in hits. Any-hit rate of the full collection: about 4.2%.
SMILES,hgDAF-12 ag,esBAF inh,Wnt bcat act,ssDAF12 agonist,hcDAF-12 act,DAX1 inh,others
COC(=O)C[C@H]1CC[C@@H]2NC[C@H](O)COC[C@H]2O1,nt,0.1,nt,nt,nt,nt,
COc1ccc2[nH]c3c(c2c1)CCNC3C (stereo unspecified),-1.1,-2.1,1.9,0.0,5.7*,-0.6,
CN(C)C(=O)[C@H]1[C@H](CO)[C@H]2Cn3c(cccc3=O)[C@@H]1N2CC1CC1,nt,-4.9,nt,nt,nt,nt,
CCOC(=O)[C@]12Cc3ccccc3[C@H]1N(CCC(=O)OC)C(=O)c1cc(OC)ccc12,-1.2,nt,-0.8,-0.7,2.2,7.2*,DAX1 conf=4.1*;SF1 mutant ctr=9.3*
COC1CCC(OC2CC(C3(C)CCC4(CC(O)C(C)C(C(C)/C=C(\C)C(=O)C(C)CC(C)C(=O)O)O4)O3)OC3(OC(C4OC(O)(CO)C(C)CC4C)CC3C)C2C)OC1C (stereo unspecified),-3.2,nt,-25.8,-1.2,-0.8,9.6*,DAX1 conf=-8.8;SF1 mutant ctr=-12.0
COCCOC(=O)C1=C(C)OC(N)=C(C(=O)OC)C12C(=O)Nc1ccccc12 (stereo unspecified),0.7,nt,nt,0.7,3.0,0.1,
CC=Cc1ccc2n(c1=O)C[C@H]1[C@H](CO)[C@@H](C(=O)OC)[C@@H]2N1CC1CCCCC1 (mixture of isomers),nt,-2.2,nt,nt,nt,nt,
CC=Cc1ccc2n(c1=O)C[C@@H]1[C@@H](CO)[C@H](C(=O)OC)[C@H]2N1CC1CCCCC1 (mixture of isomers),nt,0.8,nt,nt,nt,nt,
O=C(Cc1ccccn1)N1CCCCN2[C@@H](CO)[C@@H](c3ccc(-c4ccccc4F)cc3)[C@@H]2C1,nt,2.0,nt,nt,nt,nt,
CC(C)C[C@H]1COc2cccc(N3CCN(C)CC3)c2S(=O)(=O)N1,1.3,nt,-3.7,-1.1,-1.1,4.2*,
COC(=O)[C@@H]1[C@@H](CO)[C@@H]2Cn3c(ccc(-c4ccc(F)cc4)c3=O)[C@H]1N2Cc1cccnc1,nt,0.2,nt,nt,nt,nt,
COc1cc2c3cc1Oc1cc(ccc1O)C[C@@H]1c4c(cc(OC)c(O)c4Oc4ccc(cc4)C[C@H]3N(C)CC2)CCN1C,-3.4,3.0,-3.3,-0.4,1.8,4.5*,
COC(=O)[C@H]1[C@H](CO)[C@H]2Cn3c(ccc(C4=CCCC4)c3=O)[C@@H]1N2S(=O)(=O)c1cn(C)cn1,nt,-0.1,nt,nt,nt,nt,
O=C(N/N=C/c1c(O)n(C2CCCCC2)c(=S)[nH]c1=O)c1ccccc1,6.4,3.8,3.2,-1.1,2.0,4.8*,DAX1 conf=2.7;SF1 mutant ctr=2.3
O=C(N/N=C/c1c(O)n(C2CCCCC2)c(=S)[nH]c1=O)c1ccccc1O,-0.2,6.2,0.4,-1.4,-1.1,0.2,
COc1ccc(-c2ccc3n2Cc2cnnn2-c2ccccc2-3)cc1,5.5,81.8*,2.6,-0.2,-1.8,0.1,Ring1 derepress=0.947;esBAF Fgf4 qPCR=0.997;esBAF Bmi1 qPCR=1.78;A549 tox SP=-3.9;HepG2 tox SP=-35.9;HEK293 cytotox SP=-12.5
CCN(CC)C(=O)c1ccc(NC(=O)Nc2ccccc2F)cc1,11.1*,nt,-2.5,-0.4,5.3,6.5*,DAX1 conf=8.9*;SF1 mutant ctr=4.2*
COc1ccc(-c2cc(=NCC(=O)O)c3ccccc3o2)cc1,nt,46.7*,nt,nt,nt,nt,
O=c1[nH]cnc2nc(-c3ccc(N(CCCl)CCCl)cc3)[nH]c12,7.7,73.9*,9.5,-0.7,2.2,5.5*,Ring1 derepress=1.1;esBAF Fgf4 qPCR=0.887;esBAF Bmi1 qPCR=2.45;A549 tox SP=-53.9*;HepG2 tox SP=7.7;HEK293 cytotox SP=-36.9*;DAX1 conf=10.6*;SF1 mutant ctr=0.0
O=C(Cc1ccc(N(CCCl)CCCl)cc1)NC(Cc1ccc(Cl)cc1)C(=O)O (stereo unspecified),1.1,-1.3,-0.9,-1.0,-1.5,0.4,
COc1ccc(-n2c(=S)[nH]c3ccc(C)cc3c2=O)cc1,0.2,-1.0,-2.6,0.0,0.1,0.2,
O=C(O)[C@H]1[C@H](CO)[C@H]2Cn3c(ccc(-c4ccncc4)c3=O)[C@@H]1N2C(=O)C1CC1,nt,-6.9,nt,nt,nt,nt,
CC/C(=N\Nc1cccc2ccccc12)c1c(O)[nH]c(=O)[nH]c1=O,1.3,nt,-4.8,1.3*,1.9,-0.8,
O=C1OCCC1C(=O)c1ccccc1 (stereo unspecified),0.3,nt,0.3,-0.9,-1.0,0.7,
CN1C(=O)C(=Cc2ccc(N3CCOCC3)o2)C(=O)N(C)C1=O,2.9,nt,-0.4,-1.4,-0.8,0.1,
SMILES,hgDAF-12 ag,esBAF inh,Wnt bcat act,ssDAF12 agonist,hcDAF-12 act,DAX1 inh,others
c1ccc(CCc2ccc3n2Cc2cnnn2-c2ccccc2-3)cc1,1.4,-7.9,-7.7,-1.6,-1.8,-2.9,
CC(=O)OC1CC(OC2C(O)CC(OC3C(O)CC(OC4CCC5(C)C(CCC6C5CCC5(C)C(C7=CC(=O)OC7)C(O)CC65O)C4)OC3C)OC2C)OC(C)C1OC1OC(CO)C(O)C(O)C1O (stereo unspecified),-15.2,nt,-11.2,-2.3,-3.8,-6.6,
Cc1nn(CC(C)C)c(Cl)c1C(=O)NC1CCC(C)CC1 (stereo unspecified),6.4,66.2*,29.0,0.7,4.1,4.2*,
c1ccc(Nc2ccc3ccccc3c2)cc1,4.6,73.8*,-0.1,-1.0,4.5,2.1,Ring1 derepress=1.1;esBAF Fgf4 qPCR=?;esBAF Bmi1 qPCR=1.48;A549 tox SP=-1.4;HepG2 tox SP=-6.4;HEK293 cytotox SP=-6.7
Cc1nn(Cc2ccccc2Cl)c(Cl)c1C(=O)OCC(=O)NC(=O)NC1CCCCC1,0.8,nt,3.1,-1.0,-0.9,-0.4,
O=C(Cc1cccnc1)N1CCCCN2[C@H](C1)[C@H](c1ccc(C#CC3(O)CCCC3)cc1)[C@@H]2CO,nt,-2.4,nt,nt,nt,nt,
COc1cccc(OCc2cc(C(=O)N3C[C@H]4C[C@@H](C3)c3cccc(=O)n3C4)no2)c1,12.9*,72.6*,27.8,1.5*,5.6*,1.1,
